Data from PubChem BioAssay (Tox21).
Results filed as inconclusive are left out. Calls of active or inactive are those of the source. Unless noted, calls come from the whole dose curve; as a rule, active = well fitted curve in the direction sought with a large enough effect in the repeat runs; inconclusive = weak or mixed curves; inactive = no such curve, though single readings can be large; an effect the other way counts as inactive or inconclusive.

Experiments:
[1] = molecular target: Luciferin 4-monooxygenase (Photinus pyralis) (UniProt P08659); assay: qHTS assay to identify small molecule inhibitors of firefly luciferase (AID 1224835); note: nearly all actives have a fitted effect of over 25% in size
Outline: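 Inhibition of purified Photinus luciferase is measured by luminescence. Substrate levels (D-luciferin, ATP) sit at their KM values. Each compound is tested in a concentration series.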

[2] = qHTS assay to identify small molecule agonists of the constitutive androstane receptor (CAR) signaling pathway - cell viability counter screen (AID 1224836); note: nearly all actives have a fitted effect of over 45% in size
Outline: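 23 h treatment, 37 C, 5% CO2. Cell line: HepG2 stably expressing hCAR with a CYP2B6-2.2kb construct. Co-treatment: PK11195, 0.75 uM final. Read-out: CellTiter-Fluor fluorescence intensity.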

[3] = qHTS assay to identify small molecule antagonists of the constitutive androstane receptor (CAR) signaling pathway - cell viability counter screen (AID 1224837); note: nearly all actives have a fitted effect of over 45% in size
Outline: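 Multiplexed cytotoxicity read-out for the CAR antagonist screen: double-stable HepG2-CYP2B6-hCAR cells co-treated with 50 nM CITCO (final) and compound over 15 concentrations, incubated 23 hr, then assessed by CellTiter-Fluor fluorescence.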

[4] = qHTS assay to identify small molecule antagonists of the estrogen related receptor signaling pathway with the pleiotropic PPARgamma coactivator (PGC) from Tox21 10K library - cell viability counter screen (AID 1224840; active = well fitted cell-killing curve with a large enough effect in the repeat runs, not every such curve was filed as active; note: nearly all actives have a fitted effect of over 40% in size)
Outline: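 Step one, plate 2,000 PGC/ERR cells per well; step two, incubate 6 h at 37 C/5% CO2; step three, pin-transfer compounds; step four, incubate 17.5 h; step five, add CellTiter-Fluor and read fluorescence after 30 min.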

[5] = qHTS assay to identify small molecule antagonists of the estrogen related receptor signaling pathway with the pleiotropic PPARgamma coactivator (PGC) from Tox21 10K library (AID 1224841; call rule not given here; note: actives are mostly falling curves and most rising ones were filed inactive; nearly all actives have a fitted effect of over 50% in size)
Outline: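 Antagonism in this quantitative HTS is taken from loss of luciferase signal in PGC/ERR cells. Cells (2,000/well) are treated with compounds in DMSO after a 6 h settling period and read by One-Glo luminescence after 18 h.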

[6] = qHTS assay to identify small molecule agonists of the estrogen related receptor signaling pathway with the pleiotropic PPARgamma coactivator (PGC) from Tox21 10K library (AID 1224842); note: nearly all actives have a fitted effect of over 15% in size
Outline: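 Luminescence from One-Glo (30 min, room temperature) measured after PGC/ERR cells had 18 h at 37 C with pinned compound (23 nL in DMSO). Cells had been seeded at 2,000 per well and pre-incubated 6 h.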

[7] = molecular target: Thyrotropin receptor (Homo sapiens) (UniProt P16473); assay: qHTS assay to identify small molecule agonists of the thyroid stimulating hormone receptor (TSHR) signaling pathway (AID 1224843; calls by dose curve; note: nearly all actives have a fitted effect of over 45% in size)
Outline: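 Screening of the Tox21 10K collection used HEK293 cells engineered with TSHR at 800 cells per well. After a 30-min room-temperature compound exposure, HTRF cAMP reagents were added and fluorescence recorded 1 h later.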

[8] = qHTS assay to identify small molecule agonists of the hypoxia (HIF-1) signaling pathway - cell viability counter screen (AID 1224844; calls by dose curve; note: nearly all actives have a fitted effect of over 50% in size)
Outline: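 Tox21 10K compounds were added to HRE-bla ME-180 cells (0.5% dialyzed FBS) and incubated 17 hrs at 37C; ATP-based CellTiter-Glo luminescence then reported cell viability in the same wells.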

[9] = qHTS assay to identify small molecule agonists of the hypoxia (HIF-1) signaling pathway (AID 1224846; active = well fitted activation curve with a large enough effect in the signal ratio in the repeat runs, not every such curve was filed as active; the % refers to the signal ratio)
Outline: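 Steps: seed ME-180 HRE-bla cells (2,000/well, 0.5% dialyzed FBS); incubate 5 hrs at 37C; pin-transfer compounds or DMSO; incubate 17 hrs; add LiveBLAzer B/G substrate CCF4-AM; measure reporter activation by FRET.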

[10] = qHTS assay to identify small molecule antagonists of the estrogen related receptor (ERR) signaling pathway from Tox21 library (AID 1224848); note: nearly all actives have a fitted effect of over 50% in size
Outline: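 Antagonist-mode screen of the Tox21 10K library in an NTP-provided ERR reporter cell line; 18 h compound exposure at 37 C, luminescence measured with ONE-Glo.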

[11] = qHTS assay to identify small molecule agonists of the estrogen related receptor (ERR) signaling pathway from Tox21 library (AID 1224849; calls by dose curve; note: nearly all actives have a fitted effect of over 15% in size); settings: ERR reporter cell line, ONE-Glo luciferase, 18 h; at 92.4 µM (top of the series) unless noted
Outline: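 Agonist signal is luciferase luminescence from an ERR reporter cell line treated 18 h at 37 C with DMSO-dissolved compounds, read 30 min after ONE-Glo addition at room temperature.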

[12] = qHTS RealTime-Glo MT Cell Viability Assay in HepG2 cells - 24 hour (AID 1224867); note: nearly all actives have a fitted effect of over 50% in size
Outline: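 Cells + NanoLuc/prosubstrate dispensed (600 cells/well) → 5 h at 37 C/5% CO2 → compounds in DMSO transferred → 40 h incubation at 37 C, luminescence read at 0, 8, 16, 24, 32, 40 h.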

[13] = qHTS RealTime-Glo MT Cell Viability Assay in HEK293 cells - 32 hour (AID 1224868)
Outline: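 Tox21 10K qHTS, HEK293, 600 cells/well, RealTime-Glo reagent co-dispensed with cells; 5 h preincubation, compound by pintool, 37 C, luminescence at 0–40 h.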

[14] = A CellTox Green Cytotoxicity Assay to monitor cytotoxicity in HEK293 cells - 0 hour (AID 1224869); note: nearly all actives have a fitted effect of over 50% in size
Outline: (§1)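 Cytotoxicity was tracked continuously in HEK293 cells by a DNA-binding dye excluded from viable cells. Compounds were transferred in DMSO 5 h after seeding; fluorescence was recorded at intervals up to 40 h.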

[15] = qHTS RealTime-Glo MT Cell Viability Assay in HepG2 cells - 40 hour (AID 1224870); note: nearly all actives have a fitted effect of over 50% in size
Outline: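 Real-time viability: cells seeded at 600 per well together with NanoLuc and cell-permeant prosubstrate, compounds added after 5 h incubation. Luminescence tracked at 0, 8, 16, 24, 32 and 40 h of exposure.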

[16] = A CellTox Green Cytotoxicity Assay to monitor cytotoxicity in HEK293 cells - 40 hour (AID 1224871); note: nearly all actives have a fitted effect of over 45% in size
Outline: as §1

[17] = molecular target: Nuclear receptor subfamily 1 group I member 3 (Homo sapiens) (UniProt Q14994); assay: qHTS assay to identify small molecule agonists of the constitutive androstane receptor (CAR) signaling pathway (AID 1224839);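 note: HepG2 cells stably carrying human CAR and a CYP2B6 luciferase reporter; nearly all actives have a fitted effect of over 15% in size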
Outline: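 Compounds tested at 15 concentrations on HepG2 cells stably harbouring hCAR and CYP2B6-2.2kb reporter constructs, co-treated with PK11195 (0.75 uM final), 24 h at 37 C; luminescent reporter signal quantified.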

[18] = qHTS assay to identify small molecule agonists of H2AX (AID 1224845; active = well fitted activation curve with a large enough effect in the signal ratio in the repeat runs, not every such curve was filed as active; the % refers to the signal ratio)
Outline: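 Phospho-H2AX Ser139 measured by HTRF (ex 320 nm; em 665 and 620 nm) after 24 hr antibody incubation. Compounds, 15 concentrations, 0.76% DMSO, were applied to CHO-K1 cells for 3hr at 37C before lysis.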

[19] = qHTS assay to identify small molecule agonists of H2AX - cell viability counter screen (AID 1224847; calls by dose curve; note: top concentration of the series differs between compounds; nearly all actives have a fitted effect of over 30% in size)
Outline: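 Compounds tested at 15 concentrations were incubated 3 hr at 37C with wild-type CHO-K1 cells; cellular ATP-based luminescence (CellTiter-Glo) indicated viability.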

[20] = molecular target: Nuclear receptor subfamily 1 group I member 3 (Homo sapiens) (UniProt Q14994); assay: qHTS assay to identify small molecule antagonists of the constitutive androstane receptor (CAR) signaling pathway (AID 1224838); note: nearly all actives have a fitted effect of over 40% in size
Outline: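 Compounds were titrated across 15 concentrations onto HepG2 cells double-stably expressing hCAR and a CYP2B6-2.2kb reporter, together with 50 nM CITCO (final). After 24 h at 37 C, luciferase activity was measured by luminescence.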
% is set by controls: 0 for no effect and ±100 for the full control effect.

Chain of Thyrotropin receptor (Homo sapiens) (P16473 whole entry, looked up): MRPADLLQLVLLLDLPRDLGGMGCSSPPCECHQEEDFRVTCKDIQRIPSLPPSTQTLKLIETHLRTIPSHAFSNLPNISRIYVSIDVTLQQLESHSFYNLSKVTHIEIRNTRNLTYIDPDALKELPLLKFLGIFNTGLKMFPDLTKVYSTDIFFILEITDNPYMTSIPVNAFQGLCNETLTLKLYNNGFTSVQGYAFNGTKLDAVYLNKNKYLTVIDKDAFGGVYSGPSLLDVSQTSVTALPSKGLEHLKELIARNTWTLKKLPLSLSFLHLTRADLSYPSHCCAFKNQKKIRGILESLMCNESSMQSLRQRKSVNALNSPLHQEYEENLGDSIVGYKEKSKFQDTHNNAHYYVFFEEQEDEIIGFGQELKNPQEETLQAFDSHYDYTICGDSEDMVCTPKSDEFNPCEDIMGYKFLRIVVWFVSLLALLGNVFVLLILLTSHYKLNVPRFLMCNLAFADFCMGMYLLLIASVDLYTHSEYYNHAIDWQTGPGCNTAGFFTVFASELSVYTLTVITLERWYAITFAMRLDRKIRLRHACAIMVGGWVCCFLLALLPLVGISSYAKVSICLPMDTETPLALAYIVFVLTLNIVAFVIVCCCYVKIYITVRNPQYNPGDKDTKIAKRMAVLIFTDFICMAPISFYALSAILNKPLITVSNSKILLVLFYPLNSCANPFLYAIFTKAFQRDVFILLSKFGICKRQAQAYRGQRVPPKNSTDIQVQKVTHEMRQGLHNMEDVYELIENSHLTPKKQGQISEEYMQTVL
Chain of Luciferin 4-monooxygenase (Photinus pyralis) (P08659 whole entry, looked up): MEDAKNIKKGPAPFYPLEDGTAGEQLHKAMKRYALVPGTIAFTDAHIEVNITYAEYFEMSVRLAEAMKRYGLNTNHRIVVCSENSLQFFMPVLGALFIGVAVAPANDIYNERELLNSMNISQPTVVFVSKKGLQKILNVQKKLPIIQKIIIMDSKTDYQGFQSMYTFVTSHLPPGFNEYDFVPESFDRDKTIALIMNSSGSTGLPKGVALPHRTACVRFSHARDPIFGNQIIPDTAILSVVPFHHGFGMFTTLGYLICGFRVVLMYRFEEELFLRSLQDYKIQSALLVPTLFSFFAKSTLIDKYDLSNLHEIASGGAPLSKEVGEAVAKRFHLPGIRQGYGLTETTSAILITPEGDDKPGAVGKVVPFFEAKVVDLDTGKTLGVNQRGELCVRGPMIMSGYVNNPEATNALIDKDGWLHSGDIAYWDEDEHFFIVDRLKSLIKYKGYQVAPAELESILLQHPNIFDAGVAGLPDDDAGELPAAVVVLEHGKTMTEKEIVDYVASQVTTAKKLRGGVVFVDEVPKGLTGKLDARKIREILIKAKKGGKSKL
Chain of Nuclear receptor subfamily 1 group I member 3 (Homo sapiens) (Q14994 whole entry, looked up): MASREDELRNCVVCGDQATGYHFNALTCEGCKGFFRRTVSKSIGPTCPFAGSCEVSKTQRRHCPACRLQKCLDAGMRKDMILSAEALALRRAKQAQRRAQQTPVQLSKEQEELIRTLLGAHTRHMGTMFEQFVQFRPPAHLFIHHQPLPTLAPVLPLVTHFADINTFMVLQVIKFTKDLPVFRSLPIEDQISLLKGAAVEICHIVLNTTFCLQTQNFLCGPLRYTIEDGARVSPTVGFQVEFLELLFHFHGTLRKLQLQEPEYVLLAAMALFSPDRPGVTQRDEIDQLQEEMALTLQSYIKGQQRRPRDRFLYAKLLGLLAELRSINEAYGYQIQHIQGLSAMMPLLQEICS

C/C(=C(\CCO)SS/C(CCO)=C(\C)N(C=O)Cc1cnc(C)nc1N)N(C=O)Cc1cnc(C)nc1N
inactive: Potency [1] | Potency [2] | Potency [3] | Potency [4] | Potency [5] | Potency [6] | Potency [7] | Potency [8] | outcome [9] | Potency [10] | activity change, positive = activation [11] 3.66% [at 42.5 µM] | outcome [12] | Potency [13] | Potency [14] | Potency [15] | Potency [16]

CCCCOC(=O)C(C)Oc1ccc(Oc2ccc(C(F)(F)F)cn2)cc1 (centres undefined)
inactive: Potency [1] | Potency [2] | Potency [3] | Potency [17] | Potency [8] | Potency [18] | outcome [9] | Potency [19] | outcome [12] | Potency [13] | Potency [14] | Potency [15] | Potency [16]

N#CCCCC(C#N)CCC#N (centres undefined)
inactive: Potency [1] | Potency [2] | Potency [3] | Potency [4] | Potency [5] | Potency [6] | Potency [7] | Potency [8] | outcome [9] | Potency [19] | Potency [10] | activity change, positive = activation [11] 0.869% | outcome [12] | Potency [14] | Potency [15] | Potency [16]

Clc1cccc(C(c2ccc3nc[nH]c3c2)n2ccnc2)c1 (centres undefined)
inactive: Potency [1] | Potency [2] | Potency [3] | Potency [20] | outcome [9] | outcome [12] | Potency [14] | Potency [15] | Potency [16]

CCOc1ccc(NC(C)=O)cc1N
inactive: Potency [1] | Potency [2] | Potency [3] | Potency [20] | Potency [4] | Potency [5] | Potency [6] | Potency [8] | Potency [18] | outcome [9] | Potency [19] | Potency [10] | activity change, positive = activation [11] 8.88% | outcome [12] | Potency [13] | Potency [14] | Potency [16]

CCOC(=O)CC(O)(CC(=O)OCC)C(=O)OCC
inactive: Potency [1] | Potency [2] | Potency [3] | Potency [20] | Potency [4] | Potency [7] | Potency [8] | Potency [18] | Potency [19] | outcome [12] | Potency [14] | Potency [15] | Potency [16]

Cc1ccccc1CCO
inactive: Potency [1] | Potency [2] | Potency [3] | Potency [4] | Potency [5] | Potency [6] | Potency [7] | Potency [8] | Potency [18] | outcome [9] | Potency [10] | activity change, positive = activation [11] -1.5% | outcome [12] | Potency [13] | Potency [14] | Potency [15] | Potency [16]

C=Cc1ccc(C=C)cc1
inactive: Potency [1] | Potency [2] | Potency [3] | Potency [4] | Potency [6] | Potency [8] | Potency [18] | outcome [9] | Potency [10] | activity change, positive = activation [11] 3.76% | outcome [12] | Potency [13] | Potency [14] | Potency [15] | Potency [16]

CC(=O)Nc1ccn(C2COC(COC(=O)c3ccccc3)O2)c(=O)n1 (centres undefined)
inactive: Potency [1] | Potency [2] | Potency [3] | Potency [17] | Potency [4] | Potency [5] | Potency [6] | Potency [7] | Potency [8] | outcome [9] | Potency [19] | Potency [10] | activity change, positive = activation [11] -13.3% [at 42.5 µM] | outcome [12] | Potency [13] | Potency [14] | Potency [16]

COc1ccc(/C(C)=C/C(=O)O)c(OC)c1
inactive: Potency [1] | Potency [2] | Potency [3] | Potency [4] | Potency [5] | Potency [6] | Potency [7] | Potency [8] | Potency [18] | outcome [9] | Potency [19] | Potency [10] | activity change, positive = activation [11] 8.11% [at 42.5 µM] | outcome [12] | Potency [13] | Potency [14] | Potency [15] | Potency [16]

Cc1cc(SC2=C(O)C[C@@](CCc3ccc(N)cc3)(C(C)C)OC2=O)c(C(C)(C)C)cc1CO
inactive: Potency [1] | Potency [2] | Potency [3] | Potency [4] | Potency [5] | Potency [6] | Potency [7] | Potency [8] | Potency [18] | outcome [9] | Potency [19] | Potency [10] | activity change, positive = activation [11] -7.37% | outcome [12] | Potency [14] | Potency [15] | Potency [16]

CCc1cnc(C(=O)O)c(C(=O)O)c1
inactive: Potency [1] | Potency [2] | Potency [3] | Potency [20] | Potency [17] | Potency [18] | outcome [9] | Potency [19] | outcome [12] | Potency [14] | Potency [15] | Potency [16]

O=C(c1ccc(Cl)cc1)c1ccc(Cl)cc1
inactive: Potency [1] | Potency [2] | Potency [3] | Potency [20] | Potency [4] | Potency [8] | Potency [18] | outcome [9] | outcome [12] | Potency [13] | Potency [14]

Nc1ncnc2c1ncn2[C@@H]1O[C@H](CO)[C@@H](O)[C@H]1O
inactive: Potency [1] | Potency [2] | Potency [3] | Potency [20] | Potency [4] | Potency [7] | Potency [19] | outcome [12] | Potency [13] | Potency [14] | Potency [16]

CCCCCCCCCCCCCCCCCCCl
inactive: activity change, negative = inhibition [1] 2.69% [at 10.5 µM] | viability change, negative = cytotoxic [2] 3.36% [at 8.39 µM] | activity change, negative = cytotoxicity [3] 3.1% [at 8.39 µM] | viability change, negative = cytotoxic [4] 10.7% [at 8.39 µM] | activity, negative = inhibition [5] 20.1% [at 8.39 µM] | activation [6] 1.05% [at 8.39 µM] | activation [7] -0.25% [at 8.39 µM] | activity change, negative = cytotoxicity [8] 0.227% [at 6.97 µM] | activation (H2AX phosphorylation) [18] -0.95% [at 14 µM] | activation [9] 0.175% [at 7.01 µM] | activity change, negative = cytotoxicity [19] 2.91% [at 14 µM] | activity, negative = inhibition [10] 23.3% [at 8.39 µM] | activity change, negative = cytotoxicity [12] 1.13% [at 6.97 µM] | activity change, negative = cytotoxic [13] -2.36% [at 6.97 µM] | cytotoxicity [14] 0.805% [at 6.97 µM] | activity change, negative = cytotoxic [15] 2.37% [at 6.97 µM] | cytotoxicity increase [16] -1.51% [at 6.97 µM]
